Entries with a potency or affinity are not part of this list. Activity calls are given as the source filed them. The rule behind the calls is not given here.

The target of this test is CAAX prenyl protease 2 (Homo sapiens) (UniProt Q9Y256). Description: human Rce1 protease inhibitors, dose response, biochemical, yeast membranes, quenched-peptide fluorescence, cherry-pick (AID 588849). The conditions noted are these: yeast membrane fractions expressing human Rce1, quenched-peptide fluorescence, 4 h; series mostly up to 10 µM.
Chain of CAAX prenyl protease 2 (Homo sapiens) (Q9Y256 whole entry, looked up): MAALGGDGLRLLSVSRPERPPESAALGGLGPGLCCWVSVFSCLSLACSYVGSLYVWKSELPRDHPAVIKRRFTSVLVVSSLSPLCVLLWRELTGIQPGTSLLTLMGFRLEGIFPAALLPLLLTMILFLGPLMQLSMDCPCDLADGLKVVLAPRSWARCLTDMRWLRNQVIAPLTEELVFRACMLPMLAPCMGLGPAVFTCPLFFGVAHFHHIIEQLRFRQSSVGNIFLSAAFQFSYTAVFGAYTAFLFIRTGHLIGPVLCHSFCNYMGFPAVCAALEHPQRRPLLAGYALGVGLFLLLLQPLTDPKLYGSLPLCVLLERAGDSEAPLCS
As for `Cc1oc(-c2cccs2)nc1CSCC(=O)N1CCC2(CC1)OCCO2`, the compound was called inactive.

Turning to `Cc1ccc(-c2cc(-c3ccccc3)cc(-c3ccccc3)[n+]2-c2ccccc2)cc1`, the call was inactive.

Regarding `CCOC(=O)[C@@H]1[C@H]2COc3ccc(Br)cc3[C@@H]2N2C(=O)N(c3cccc(C)c3)C(=O)[C@]12C`, the compound was classed as inactive.

With `CN1CCN(c2ccc([N+](=O)[O-])c(Sc3nncn3C)c2)CC1`, the call was inactive.

Take `Clc1ccc(C[n+]2c(-c3ccccc3)cc(-c3ccccc3)cc2-c2ccccc2)cc1`: the result was inactive.

For `CN1CC(C(=O)c2ccc(Cl)cc2)C(c2ccc(Cl)cc2Cl)C1` (centres undefined), the compound was called inactive.

For `C=CC[N+]1(C)CC[C@]23c4c5ccc(O)c4O[C@H]2C(=O)CC[C@@]3(O)[C@H]1C5` (some centres undefined), the compound was called inactive.

Regarding `Cc1ccnc(-n2c(-c3ccco3)nc3ccccc3c2=O)c1`, the compound was called inactive.

With `Cc1nccc2c1[nH]c1ccccc12`, the result was inactive.

`c1ccc(CCCN2CCN(CCOC(c3ccccc3)c3ccccc3)CC2)cc1`: the compound was called inactive.

Turning to `COc1ccc2c3c([nH]c2c1)C(C)=NCC3`, the compound was called inactive.

As for `COCCCn1c(N)c(C(=O)NCc2ccco2)c2nc3ccccc3nc21`, the call was inactive.

As for `C=CCn1c(O)c(C(CC)=Nc2ccc(N(CC)CC)cc2)c(=O)[nH]c1=O`, the compound was classed as inactive.

Turning to `Cc1ccc(-c2nc3ccc(C)cn3c2CC(=O)N(C)C)cc1`, the result was inactive.

The record behind these values is PubChem BioAssay AID588849 (Broad Institute, 2011).
